# “And” between values parts separate entries of the source, which are not always exact repeats. Equal entries are not always repeated. The source made the active and inactive calls.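 Rule for the calls, unless noted: active = thallium flux through the channel raised or lowered by more than 3 SD from vehicle-only wells, actives on both sides; inactive = the rest.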
# Tests used:
# [1] = system: Hepatitis C virus NS3 helicase; test: HCV NS3 helicase inhibitors, primary screen, biochemical, fluorescence polarization, NIH Clinical Collection (AID 743270; call rule not given here); settings: NS3 helicase binding to Cy5-dT15 DNA, stronger effect = higher value, concentration not given here
# [2] = target: Single-stranded DNA-binding protein (Escherichia coli (strain K12)) (UniProt P0AGE0); test: E. coli SSB displacement from DNA, counter-screen for HCV NS3 helicase inhibitor project, biochemical, fluorescence polarization, NIH Clinical Collection (AID 743271; in the data active = inhibition above about 28%); settings: stronger effect = higher value, concentration not given here
# [3] = fluorescence interference in NS3h assay format, artefact control for HCV NS3 helicase inhibitor project, biochemical, NIH Clinical Collection (AID 743272; call rule not given here;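 note: HCV NS3 helicase with a Cy5 labelled single stranded DNA probe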); settings: fluorescence interference counterscreen, stronger effect = lower value
# [4] = stimulators of nuclear beta-catenin in C2C12, primary screen, imaging, WNT3A-conditioned medium, mouse C2C12, NPC library (AID 1117326; in the data active = nuclear beta-catenin stimulation mostly above about 4.2%, no sharp cut-off; inactive = mostly below about 10%); settings: stronger effect = higher value
# [5] = stimulators of insulin release from INS-1E, primary screen, cell-based, 5 mM glucose, NPC library (AID 1117329;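 active = compound raises insulin release from rat beta cells at 5 mM glucose, no numeric limit stated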); settings: rat INS-1E insulin secretion, at 10 µM, stronger effect = higher value
# [6] = growth inhibition of GSK3B-pretreated HCT116 cells – cell-based, CellTiter-Glo, 0.2 to 20 µM (AID 1117336;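 active = compounds lowering colon cancer cell viability after pretreatment blocking the GSK3B kinase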); settings: HCT116 viability after GSK3B inhibitor, at 20 µM, stronger effect = higher value
# [7] = inhibition of endothelial tube formation, primary screen, imaging, VEGF stimulated, CD31 staining, tube area, NPC library (AID 1117340;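 active = compound that reduces growth-factor-driven endothelial tube area in a mixed cell culture, no cutoff stated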); settings: VEGF-stimulated ADSC/ECFC co-culture, at 10 µM, stronger effect = higher value
# [8] = glucagon-like peptide 1 release enhancers, primary assay, NCI-H716 cell line, NPC library (AID 1117341;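 active = compound raises GLP1 secretion from the human gut endocrine cells, with no numeric limit stated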); settings: NCI-H716 cells, at 10 µM, stronger effect = higher value
# [9] = HCT116 colon cancer cell growth inhibition, primary screen, CellTiter-Glo luminescence, NPC library (AID 1117342;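 active = compounds that lower survival of HCT116 colon cancer cells in the luminescence readout, no numeric limit stated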); settings: at 20 µM (top of the series)
# [10] = CellTiter-Glo luminescent readout of SW480 viability loss, NPC library primary (AID 1117343;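 active = compounds that lower viability of the colon cancer cells in the luminescence readout, with no numeric limit stated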); settings: CellTiter-Glo luminescence; at 20 µM (top of the series)
# [11] = decreased DLD-1 cellular survival, CellTiter-Glo luminescent readout, NPC compound collection, primary HTS (AID 1117346;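 active = compounds that lower survival of DLD-1 colon cancer cells in the luminescence readout, no cutoff given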); settings: DLD-1 viability, CellTiter-Glo luminescence; at 20 µM (top of the series)
# [12] = sensitizers of A549 cells to miR-34 induction, primary screen, imaging, A549 dox-inducible miR-34, nuclei and caspase counts (AID 1347080;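 active = compounds whose cell count with miR-34 switched on is under 0.7 times the count with it off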); settings: A549 miR-34 inducible, Hoechst nuclei count, 48 h
# [13] = survival rescue of mitochondrial mutant cells in low glucose, primary screen, MELAS cybrids, Rieske KO mouse fibroblasts, CellTiter-Glo (AID 1508586;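 active = mean z-score across replicates of 1.96 or higher in either the MELAS or the Rieske mutant cell line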;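 note: z relative to plate mean and SD of compound and empty wells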)
# [14] = target: NAD(+) hydrolase SARM1 (Homo sapiens) (UniProt Q6SZW1); test: SARM1 TIR NADase inhibitors, cell lysate, NAD-Glo luminescence (AID 1508614;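 active = compound whose remaining NAD level is above about 45 nM, limit read from the data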;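 note: higher remaining NAD means stronger inhibition of SARM1 NADase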); settings: SAM-TIR HEK293T lysate NADase, at 1 µM, stronger effect = higher value
# Sequence of NAD(+) hydrolase SARM1 (Homo sapiens) (Q6SZW1 whole entry, looked up): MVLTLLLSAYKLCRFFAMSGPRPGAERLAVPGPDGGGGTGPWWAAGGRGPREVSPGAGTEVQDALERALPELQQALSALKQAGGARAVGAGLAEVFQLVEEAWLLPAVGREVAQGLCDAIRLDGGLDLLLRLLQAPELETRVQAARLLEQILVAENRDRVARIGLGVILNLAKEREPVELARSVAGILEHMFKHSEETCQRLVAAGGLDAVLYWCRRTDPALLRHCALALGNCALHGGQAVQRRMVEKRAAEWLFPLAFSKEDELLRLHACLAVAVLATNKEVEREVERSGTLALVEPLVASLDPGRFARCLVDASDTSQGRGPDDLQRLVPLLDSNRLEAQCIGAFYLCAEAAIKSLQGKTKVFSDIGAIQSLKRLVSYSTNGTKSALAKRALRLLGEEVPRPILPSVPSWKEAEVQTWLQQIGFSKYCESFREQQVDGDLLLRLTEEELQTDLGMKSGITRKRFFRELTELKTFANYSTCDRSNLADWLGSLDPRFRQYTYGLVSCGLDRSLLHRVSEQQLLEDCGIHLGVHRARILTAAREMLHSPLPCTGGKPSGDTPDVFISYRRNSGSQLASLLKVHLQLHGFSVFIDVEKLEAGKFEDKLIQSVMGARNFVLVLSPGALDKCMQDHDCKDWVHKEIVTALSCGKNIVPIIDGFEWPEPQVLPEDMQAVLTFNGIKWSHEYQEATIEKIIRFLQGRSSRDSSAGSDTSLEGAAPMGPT
# F380Y = test: modulators of BK channel variants, profiling panel, selectivity assay, cell-based, U2OS BacMam, thallium flux, beta subunits (AID 1259406); settings: at 30 µM;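 note: initial slope of Thallos dye fluorescence rise after thallium is added; log ratio against the mean of 0.3% DMSO vehicle wells on the same plate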
# F380Y/beta2Delta = test: as above; settings: at 30 µM
# [15] = target: Calcium-activated potassium channel subunit alpha-1 (Homo sapiens) + Leucine-rich repeat-containing protein 26 (Homo sapiens) (UniProt Q12791+Q2I0M4); test: as above; settings: F380Y/Slo1WT/gamma1, at 30 µM
# Sequence of Calcium-activated potassium channel subunit alpha-1 (Homo sapiens) + Leucine-rich repeat-containing protein 26 (Homo sapiens) (Q2I0M4 whole entry, looked up, one chain of several): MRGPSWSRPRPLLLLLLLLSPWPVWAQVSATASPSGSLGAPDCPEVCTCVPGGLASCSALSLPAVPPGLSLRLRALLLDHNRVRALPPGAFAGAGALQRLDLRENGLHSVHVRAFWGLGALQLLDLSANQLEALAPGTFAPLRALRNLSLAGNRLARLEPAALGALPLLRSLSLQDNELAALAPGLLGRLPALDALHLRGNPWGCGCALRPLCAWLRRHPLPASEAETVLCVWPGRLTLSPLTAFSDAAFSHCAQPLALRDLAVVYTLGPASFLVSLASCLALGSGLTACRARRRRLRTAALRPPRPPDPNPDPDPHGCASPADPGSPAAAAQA
# [16] = target: 6-phosphogluconate dehydrogenase, decarboxylating (Homo sapiens) (UniProt P52209); test: 6PGD enzyme inhibitors, primary screen, biochemical, human, recombinant enzyme, NADPH absorbance (AID 1159550;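 active = at least 20% inhibition of 6-phosphogluconate dehydrogenase activity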); settings: recombinant 6PGD, NADPH absorbance 341 nm; at 10 µM; stronger effect = higher value
# Sequence of 6-phosphogluconate dehydrogenase, decarboxylating (Homo sapiens) (P52209 whole entry, looked up): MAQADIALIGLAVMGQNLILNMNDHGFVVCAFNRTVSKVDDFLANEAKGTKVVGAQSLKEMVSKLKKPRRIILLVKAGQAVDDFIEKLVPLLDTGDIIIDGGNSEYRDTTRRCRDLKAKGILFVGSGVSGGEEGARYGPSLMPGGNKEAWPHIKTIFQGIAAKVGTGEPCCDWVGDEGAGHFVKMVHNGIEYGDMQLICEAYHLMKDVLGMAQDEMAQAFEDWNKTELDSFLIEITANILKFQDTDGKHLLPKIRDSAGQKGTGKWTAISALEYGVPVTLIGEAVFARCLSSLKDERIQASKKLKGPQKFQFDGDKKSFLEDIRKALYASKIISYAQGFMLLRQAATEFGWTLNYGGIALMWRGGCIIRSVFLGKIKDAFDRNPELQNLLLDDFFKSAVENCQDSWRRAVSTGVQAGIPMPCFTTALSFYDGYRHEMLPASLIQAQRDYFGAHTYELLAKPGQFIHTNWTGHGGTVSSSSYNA
# [17] = differential killing of epithelial or mesenchymal cells, primary screen, imaging, PC-3E GFP, TEM4-18 mCherry, co-culture (AID 1345086;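 active = compounds killing one labelled cell type while sparing the other, by normalised counts and ratio limits, not self-fluorescent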;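 for all read-outs here: cells exposed to compound for 72 h before imaging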;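 for red/green cell ratio (normalised): normalised mesenchymal count divided by normalised epithelial count so high means epithelial killing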); settings: imaging cell counts, at 1 µM; for red/green cell ratio (normalised): actives lie on both sides, counts scaled to control wells, 1 = unselective
# [18] = target: Mitogen-activated protein kinase 7 (Homo sapiens) (UniProt Q13164); test: ERK5 transactivation activators in reporter cells, primary screen, cell-based, HTS (AID 1508626;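 active = luciferase signal above three times the same-plate solvent-only control wells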;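 note: luciferase driven by Gal4-ERK5 fusion binding five Gal4 sites before minimal TATA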); settings: HeLa Gal4-ERK5 transactivation, 18 h, at 5 µM, stronger effect = higher value
# Sequence of Mitogen-activated protein kinase 7 (Homo sapiens) (Q13164 whole entry, looked up, the tested form may be a part): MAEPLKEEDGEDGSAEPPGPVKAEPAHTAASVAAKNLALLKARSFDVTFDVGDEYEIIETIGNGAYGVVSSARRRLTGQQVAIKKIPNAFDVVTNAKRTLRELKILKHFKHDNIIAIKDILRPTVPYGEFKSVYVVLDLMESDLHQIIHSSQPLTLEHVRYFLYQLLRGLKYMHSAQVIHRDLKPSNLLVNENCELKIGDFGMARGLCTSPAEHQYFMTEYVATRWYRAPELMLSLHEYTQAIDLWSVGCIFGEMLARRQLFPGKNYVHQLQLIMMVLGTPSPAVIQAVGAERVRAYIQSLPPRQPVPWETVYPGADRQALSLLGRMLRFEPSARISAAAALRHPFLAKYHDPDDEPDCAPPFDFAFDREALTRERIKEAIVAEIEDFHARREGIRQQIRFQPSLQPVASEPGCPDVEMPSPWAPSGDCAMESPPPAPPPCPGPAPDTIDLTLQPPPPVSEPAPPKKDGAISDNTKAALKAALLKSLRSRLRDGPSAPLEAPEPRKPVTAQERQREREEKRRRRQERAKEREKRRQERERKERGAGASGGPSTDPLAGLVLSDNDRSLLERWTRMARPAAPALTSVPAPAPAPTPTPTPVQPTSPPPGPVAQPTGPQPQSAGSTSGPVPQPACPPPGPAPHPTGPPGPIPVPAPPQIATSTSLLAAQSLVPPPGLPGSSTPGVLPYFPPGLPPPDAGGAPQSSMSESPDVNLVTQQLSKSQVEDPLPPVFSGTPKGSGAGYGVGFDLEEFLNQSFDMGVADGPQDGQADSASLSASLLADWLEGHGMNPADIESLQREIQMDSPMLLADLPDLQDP
# [19] = MELAS cybrid survival, CellTiter-Glo 48 h, stronger effect = higher value
# [20] = Rieske KO mouse fibroblast survival, CellTiter-Glo 72 h
# [21] = measured here: epithelial PC-3E GFP cell survival
# [22] = measured here: mesenchymal TEM4-18 mCherry cell survival
smiles,measurement,setting,value
C[C@@H](O)[C@H]1C(=O)N2C(C(=O)O)=C(S[C@@H]3CN[C@H](C(=O)N(C)C)C3)[C@H](C)[C@H]12,inhibition,[1],2.77% (inactive)
same,inhibition,[2],-0.87% (inactive)
same,fluorescence ratio,[3],0.99 (inactive)
same,nuclear beta-catenin stimulation,[4]; at 10 µM,-1.7% (inactive) and -0.1% (inactive)
same,nuclear beta-catenin stimulation,"[4]; stimulation, at 2 µM",1% and 0.5%
same,insulin secretion stimulation,[5],1.9% (inactive) and 2% (inactive)
same,viability decrease,[6],-24.1% (inactive) and -19.8% (inactive)
same,tube area decrease,[7],-3.2% (inactive) and 11.7% (inactive)
same,GLP1 secretion stimulation,[8],-1.2% (inactive) and -6.2% (inactive)
same,inhibition of viability,[9],3.6% (inactive) and 6.7% (inactive)
same,viability decrease (inhibition),[10],9.5% (inactive) and 15.1% (inactive)
same,viability decrease (inhibition),[11],-2.2% (inactive) and -3.6% (inactive)
same,fold change,"[12]; stronger effect = lower value, cell number ratio, induced over uninduced",0.969 (inactive) and 0.909 (inactive)
same,fold change,[12]; measured here: relative caspase fold change +Dox/-Dox,0.61 and 1.16
same,cell count,"[12]; measured here: total cells with miR-34 induction, stronger effect = lower value",9470 and 9550
same,cell count,[12]; measured here: total cells without miR-34 induction,9770 and 10500
same,z-score,[13]; [19],0.815 (inactive) and 0.0614 (inactive)
same,z-score,[13]; [20],1.23 and -0.866
same,remaining NAD,[14],10 nM (inactive)
same,log fold change Tl+ flux,F380Y,0.000985 (inactive)
same,log fold change Tl+ flux,F380Y/beta2Delta,-0.00534 (inactive)
same,log fold change Tl+ flux,[15],-0.0284 (inactive)
CN1CCN(CCCN2c3ccccc3Sc3ccc(C(F)(F)F)cc32)CC1,inhibition,[1],-1.19% (inactive)
same,inhibition,[2],1.44% (inactive)
same,fluorescence ratio,[3],0.85 (inactive)
same,nuclear beta-catenin stimulation,[4]; at 10 µM,32.2% (inactive)
same,nuclear beta-catenin stimulation,"[4]; stimulation, at 2 µM",0.2%
same,insulin secretion stimulation,[5],6.1% (inactive)
same,viability decrease,[6],110% (active)
same,tube area decrease,[7],106% (active)
same,GLP1 secretion stimulation,[8],28.8% (active)
same,inhibition of viability,[9],112% (active)
same,viability decrease (inhibition),[10],132% (active)
same,viability decrease (inhibition),[11],99.8% (active)
same,inhibition,[16],8.36% (inactive)
same,red/green cell ratio (normalised),[17],0.91 (inactive)
same,normalised cell number,[17]; [21],1
same,normalised cell number,[17]; [22],0.91
same,z-score,[13]; [19],-0.198 (inactive) and -1.6 (inactive) and 0.134 (inactive)
same,z-score,[13]; [20],-0.246 and 0.0911 and -0.232
same,remaining NAD,[14],10 nM (inactive)
same,luciferase signal,[18],52 AU (inactive)
same,log fold change Tl+ flux,F380Y,0.0849 (inactive)
same,log fold change Tl+ flux,F380Y/beta2Delta,0.0861 (active)
same,log fold change Tl+ flux,[15],0.0472 (inactive)
COc1ccccc1N1CCN(CCCNc2cc(=O)n(C)c(=O)n2C)CC1,inhibition,[1],-2.77% (inactive)
same,inhibition,[2],-1.64% (inactive)
same,fluorescence ratio,[3],0.96 (inactive)
same,nuclear beta-catenin stimulation,[4]; at 10 µM,4.3% (inactive)
same,nuclear beta-catenin stimulation,"[4]; stimulation, at 2 µM",0.2%
same,insulin secretion stimulation,[5],1.1% (inactive)
same,viability decrease,[6],1.1% (inactive)
same,tube area decrease,[7],1% (inactive)
same,GLP1 secretion stimulation,[8],-0.1% (inactive)
same,inhibition of viability,[9],10.8% (inactive)
same,viability decrease (inhibition),[10],-11.2% (inactive)
same,viability decrease (inhibition),[11],-9.9% (inactive)
same,inhibition,[16],-3.41% (inactive)
same,red/green cell ratio (normalised),[17],1.12 (inactive)
same,normalised cell number,[17]; [21],0.91
same,normalised cell number,[17]; [22],1.01
same,z-score,[13]; [19],-0.289 (inactive) and 0.285 (inactive)
same,z-score,[13]; [20],0.041 and 0.0737
same,remaining NAD,[14],10 nM (inactive)
same,luciferase signal,[18],40 AU (inactive)
same,log fold change Tl+ flux,F380Y,-0.0416 (inactive)
same,log fold change Tl+ flux,F380Y/beta2Delta,-0.00368 (inactive)
same,log fold change Tl+ flux,[15],-0.00786 (inactive)

# Reference: PubChem BioAssay
